This is an account of results in PubChem BioAssay (Tox21).

Structures are written as SMILES. Several values for one entry are separate records, joined by “and”; a condition that tells them apart may be missing. Equal entries are not always repeated. Results filed as inconclusive are left out. A call without a number means that no potency is given here. Some structures have more than one record in an assay (separate samples or runs), and their calls can disagree. Activity calls are given as the source filed them. Calls come from the whole dose curve; as a rule, active = well fitted cell-killing curve with a large enough effect in the repeat runs; inconclusive = weak or mixed curves; inactive = flat fitted curve, though single readings scatter.
Potency is the fitted concentration of half-maximal effect.

A short description of the assay: qHTS RealTime-Glo MT Cell Viability Assay in HepG2 cells - 8 hour (AID 1224873). Note: nearly all actives have a fitted effect of over 55% in size. As to conditions: RealTime-Glo luminescence; series mostly up to 76.8 µM. An excerpt: National Center for Advancing Translational Sciences [NCATS]
NIH Chemical Genomics Center [NCGC]
U.S. Environmental Protection Agency [EPA]
National Institutes of Environmental Health Sciences [NIEHS]
National Toxicology Program [NTP]
U.S. Food and Drug Administration [FDA]
Measure of cell viability is critical in the cell-base assay. Analysis of cell viability is necessary for the characterization of cell responses to cytotoxic drugs and environmental stress. A RealTime-Glo MT Cell Viability Assay to monitor cell viability in real time of continues cell culture during 40 hours of compound treatment was used to screen Tox21 10K library compounds in HepG2 cells. The RealTime-Glo MT Cell Viability Assay is a nonlytic, homogeneous, bioluminescent method to measure cell viability in real time using a simple, plate-based method. The assay involves adding NanoLuc luciferase and a cell-permeant prosubstrate to cells in culture. Viable cells reduce the proprietary prosubstrate to generate a substrate for NanoLuc luciferase. This substrate diffuses from cells into the surrounding culture medium, where it is rapidly used by the NanoLuc Enzyme to produce a luminescent signal. The signal correlates with the number of viable cells, making the assay well suited for cytotoxicity studies.
Tox21 Assay Protocol Summary:
The mixture of HepG2 cell suspension and reagents were dispensed at 600cells/6 ul/well in 1536-well tissue culture treated black solid bottom plates using a Multidrop dispenser. After the assay plates were incubated at a 37 C/5% CO2 incubator for 5 hours, 23 nL of compounds dissolved in DMSO, positive and negative controls was transferred to the assay plate by a pintool work station. The plates were incubated at 37 C for 40 hours. The luminescence intensity were measured at 0h, 8h, 16h, 24h, 32h and 40h time points using ViewLux plate reader during compound treatment.
Consider `Cc1c(C)c([N+](=O)[O-])c(C(C)(C)C)c([N+](=O)[O-])c1C`, for which the Potency result is “inactive”.

In the case of `CCCCCCCCCCCCCC[N+](C)(C)C`, the Potency was 18.8 µM (active) and 54.9 µM (active) and inactive.

As to `O=C(O)c1cc(-c2ccc(F)cc2F)ccc1O`, the Potency entry was “inactive”.

Take `FC(F)(F)c1cccc(Cl)c1`: the Potency result was “inactive”.

Regarding `CC1=Nc2ccccc2C1(C)C`, the Potency entry is “inactive”.

For the compound `O=C1c2ccccc2C(=O)N1SC1CCCCC1`, the Potency was 38.9 µM (active).

As for `C=CCCC(=O)/C=C/C1C(C)=CCCC1(C)C` (stereo not given), the Potency entry was “inactive”.

For `COC(=O)c1ccccc1C`, the Potency entry was “inactive”.

Take `Clc1sc(Cl)c(Cl)c1Cl`: the Potency entry is “inactive”.

Consider `CCCCC(CC)CN1CN(CC(CC)CCCC)CC(C)(N)C1` (stereo not given), for which the Potency was 19 µM (active).

As to `Cc1cc(C)c(/C=C2\C(=O)Nc3ccccc32)[nH]1`, the Potency entry is “inactive”.

Take `CC1(C)CCC[C@]2(C)[C@H]3CC(=O)O[C@]3(C)CC[C@@H]12`: the Potency result was “inactive”.

With `O=C(Oc1ccccc1)Oc1ccccc1`, the Potency entry was “inactive”.

`CCN(CC)c1ccc2c(-c3ccc(S(=O)(=O)O)cc3S(=O)(=O)[O-])c3ccc(=[N+](CC)CC)cc-3oc2c1`: the Potency result was “inactive”.

Regarding `OC1CCCc2ccccc21` (stereo not given), the Potency entry was “inactive”.

As for `CC(C)(C)NSc1nc2ccccc2s1`, the Potency entry was “inactive”.

Turning to `CCCC(=O)OC(C)(C)Cc1ccccc1`, the Potency entry is “inactive”.

For the compound `Nc1nc2c(ncn2COCCO)c(=O)[nH]1`, the Potency result is “inactive”.

As for `Cc1c(C)c2c(c(C)c1OC(=O)c1cccnc1)CC[C@@](C)(CCC[C@H](C)CCC[C@H](C)CCCC(C)C)O2`, the Potency entry is “inactive”.

Consider `CCCC[P+](C)(CCCC)CCCC`, for which the Potency entry is “inactive”.

Regarding `Nc1ccc(NCCO)c([N+](=O)[O-])c1`, the Potency entry is “inactive”.

Turning to `Cc1ccc(C)cc1`, the Potency result was “inactive”.

On to `Cc1c(F)c(N2CCNC(C)C2)cc2c1c(=O)c(C(=O)O)cn2C1CC1` (stereo not given), for which the Potency result is “inactive”.

On to `OCC(F)(F)F`, for which the Potency entry is “inactive”.

With `CN1CCN(Cc2cc(-c3ccc4[nH]c(=O)oc4c3)co2)[C@@H](c2ccc(F)cc2)C1`, the Potency result was “inactive”.

With `CCN(CC)C(=O)c1cc(S(=O)(=O)Cc2ccccc2)c(N2CCC(c3ccccc3)CC2)cc1N(CC)CCN(C)C`, the Potency is 17.2 µM (active).

Turning to `Oc1cc(Cl)cc(Cl)c1Cl`, the Potency entry was “inactive”.

On to `Cc1c(C)c2c(c(C)c1O)CC[C@@](C)(CCC[C@H](C)CCC[C@H](C)CCCC(C)C)O2`, for which the Potency result is “inactive”.

On to `CNc1ccc([N+](=O)[O-])cc1`, for which the Potency entry was “inactive”.

Turning to `COc1c(C)c2c(c(O)c1C/C=C(\C)CCC(=O)OCCN1CCOCC1)C(=O)OC2`, the Potency result is “inactive”.

`CN1CCCCC1CCN1c2ccccc2Sc2ccc(S(C)=O)cc21` (stereo not given): the Potency result was “inactive”.

On to `COc1ccc(NC(=O)CC(C)=O)cc1`, for which the Potency entry was “inactive”.

In the case of `c1ccc(C(O[C@@H]2CCCN(CCc3ccc4c(c3)OCO4)C2)c2ccccc2)cc1`, the Potency result is “inactive”.

For the compound `CC1(C)CCC[C@]2(C)[C@H]3CCO[C@]3(C)CC[C@@H]12`, the Potency entry was “inactive”.

In the case of `CCOc1ccc2ccccc2c1C(=O)N[C@@H]1C(=O)N2[C@@H]1SC(C)(C)[C@@H]2C(=O)O`, the Potency entry was “inactive”.

As for `C1CCC(SSC2CCCCC2)CC1`, the Potency result is “inactive”.

Take `CC(C)(C)CC(C)(C)c1ccc(Nc2ccc(C(C)(C)CC(C)(C)C)cc2)cc1`: the viability change, negative = cytotoxic was 4.91% [at 6.97 µM] (inactive).

For the compound `Nc1nc(N)nc(-c2cc(Cl)ccc2Cl)n1`, the Potency entry was “inactive”.

With `NC(=O)c1cccc([N+](=O)[O-])c1`, the Potency entry is “inactive”.

For the compound `Cc1cc(C(C)(C)C)cc(C)c1CC1=NCCN1`, the Potency result was “inactive”.
